# Assay outcomes deposited in PubChem BioAssay by The Scripps Research Institute Molecular Screening Center.
# The entries come from a sample that favours hits as a whole.
# SF1 inhibitor: inhibitors of human SF-1, primary screen, cell-based, CHO-K1, Gal4-SF-1 LBD, luciferase luminescence. Steroidogenic factor 1 (Homo sapiens), Q13285. CHO-K1 Gal4-SF-1 LBD luciferase reporter. inhibition, % at 10 µM. 0.55% of 65,000 active;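 active = inhibition above the mean inhibition of all tested compounds plus 3 SD, cut at about 48% in these data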;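 also: 0% = SF-1 transfected cells with DMSO and 100% = mock-transfected cells lacking SF-1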
# Target sequence (Q13285 whole entry, looked up, the tested form may be a part): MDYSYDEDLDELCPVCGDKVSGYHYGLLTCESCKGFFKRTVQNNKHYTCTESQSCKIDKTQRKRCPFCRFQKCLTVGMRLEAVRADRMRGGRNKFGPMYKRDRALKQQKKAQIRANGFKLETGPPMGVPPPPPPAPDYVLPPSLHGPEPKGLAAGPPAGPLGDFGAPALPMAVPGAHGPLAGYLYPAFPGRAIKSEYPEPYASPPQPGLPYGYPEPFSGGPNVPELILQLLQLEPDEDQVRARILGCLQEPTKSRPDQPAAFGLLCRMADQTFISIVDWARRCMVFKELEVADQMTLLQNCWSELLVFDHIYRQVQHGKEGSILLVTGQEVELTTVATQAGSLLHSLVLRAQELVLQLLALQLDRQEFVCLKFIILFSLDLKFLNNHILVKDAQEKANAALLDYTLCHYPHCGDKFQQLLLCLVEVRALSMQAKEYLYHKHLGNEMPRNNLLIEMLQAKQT
# * = called active by the depositor.
SMILES,SF1 inhibitor
O=C(Nc1ccccc1)N(O)c1ccc(Cl)cc1,-58
Cc1ccc(-c2csc(N3CCC(NS(=O)(=O)c4ccc5c(c4)OCCO5)CC3)n2)cc1,53*
N#C/C(=C\c1ccc(O)c(O)c1)C(=O)NCCCc1ccccc1,69*
CCCOCCOC(=O)c1[nH]c2c(c1C)C(=O)CC(c1cc(OC)ccc1OC)C2 (stereo not given),31
Cc1ccc(NC(=O)c2ocnc2C)cc1Cl,-72
CCCN(CCC)CCSc1nc(O)c(C(C)C)c(=O)[nH]1,-16
O=C(COc1ccccc1)Nc1ccc(-c2nnc(-c3ccco3)o2)cc1,-66
O=C(NCc1ccco1)C1CCC(CNS(=O)(=O)c2cccc3cccnc23)CC1 (stereo not given),-6
CCOC(=O)c1sc(Nc2nc3c(OC)cccc3s2)nc1C,-64
CN(C)c1nc(Oc2ccc(N)cc2)nc(N(C)C)n1,-19
COc1cccc(C(=O)Nc2cccc(-c3nnc(-c4ccccc4)o3)c2)c1,-92
CCCCCCC1C(C#N)=C(N)OC2=C1C(=O)CC(C)(C)C2 (stereo not given),-7
CCOC(=O)c1[nH]nc(N)c1NC(=O)c1ccc(Cl)cc1Cl,-27
CC(=O)Nc1cccc(-c2nnc(-c3ccccc3)o2)c1,-51
COC(=O)c1c(-c2cccnc2)csc1NC(=O)c1cc(C)on1,-80
O=C(NCCSc1ccccc1)c1cccnc1,-62
CC1CC(C)CN(C(=O)CSc2nnc(-c3ccc(Cl)s3)o2)C1 (stereo not given),5
CC(=O)c1c(C)[nH]c(C)c1C(C)=O,7
c1ccc(-c2cn3nc(-c4ccccc4)sc3n2)cc1,51*
CN(C)S(=O)(=O)c1ccc(NC(=O)c2ccccn2)cc1,-74
CCOC(=O)C(NC(=O)c1ccccc1)(N1CCCC1=O)C(F)(F)F (stereo not given),8
Cc1cnc(NC(=O)c2ccco2)s1,-53
Cc1sc2nc3n(c(=O)c2c1C)Cc1ccccc1-3,-56
Cc1noc(NS(=O)(=O)c2ccc(NC(=O)c3ccc(Br)o3)cc2)c1C,-3
COc1cc2c(cc1NC(=O)CN1C(=O)NC3(CCc4ccccc43)C1=O)oc1ccccc12 (stereo not given),-3
SMILES,SF1 inhibitor
CC1(C)COCN1S(=O)(=O)c1ccc(C(=O)Nc2nnc(-c3ccc(Cl)s3)o2)cc1,65*
CN(C1CCCCC1)S(=O)(=O)c1ccc(-n2cnnn2)cc1,26
CCn1c(SCC(=O)Nc2nc3c(s2)CCCC3)nc2c1c(=O)n(C)c(=O)n2C,11
CCOC(=O)c1ccccc1NC(=O)COC(=O)C1=COCCO1,4
CC1(C)CNC(=O)C=C(c2ccccc2)C1,-1
O=C(c1ccc(Cl)cc1)N1CCCCC(Sc2nnc(-c3ccc4c(c3)OCO4)o2)C1=O (stereo not given),89*
CC(=O)c1c(C)[nH]c(C(=O)Nc2ccc(C)cn2)c1C,51*
C[N+]12CCC(CC1)C(OC(=O)C(O)(c1ccccc1)c1ccccc1)C2 (stereo not given),-15
CC1CCCN(c2ncnc3c2cnn3-c2ccc(Cl)cc2)C1 (stereo not given),86*
O=C(NCCN1CCN(c2ccccc2F)CC1)C1CC(=O)N(C2CCCC2)C1 (stereo not given),5
Fc1ccc(-c2nnc(NC3=NCCCCC3)o2)cc1,62*
O=c1[nH]c2c(s1)C=Nc1ccccc1N2,-14
Cc1ccc2cc3cc(C(=O)N(C)C4CCCCC4)oc3nc2c1,-77
COCCn1c(C2CCCCC2)nc2sc3ccccc3c(=O)c2c1=O,-2
CN1CCN(c2ccc(NC(=O)c3ccc4c(c3)OCO4)cc2)CC1,-61
COc1cc(C2NC(=O)NC(O)(C(F)(F)F)C2C(C)=O)cc(OC)c1OC (stereo not given),-11
COc1cccc(-c2nnc(SCC(=O)OC(C)C)n2N)c1,8
COc1cc2ccccc2cc1C(=O)Nc1cccnc1,-50
c1ccc2c(c1)CCN(CCCNc1nc3ccccc3n3cnnc13)C2,-16
CCCn1c(C)cc(C(=O)CN2C(=O)c3ccccc3C2=O)c1C,-65
COc1ccc(Nc2ncc3c(n2)CC(c2ccc(OC)cc2)CC3=O)cc1 (stereo not given),10
CCOP(=O)(c1c(F)c(F)c(F)c(F)c1F)C1(O)CCCCC1 (stereo not given),0
CCCCOc1ccc(C(=O)O)cc1,12
CCn1nnnc1-c1ccc(OC)c(S(=O)(=O)N2CCCCC2)c1,-21
CCOc1ccc2nc(N3CCCCCC3)sc2c1,-58
SMILES,SF1 inhibitor
Cc1ccc(-c2cc3nc(C)cc(NCc4ccco4)n3n2)cc1,-51
CCN(CC)Cc1c[nH]c2c(C(=O)OC)cccc12,-9
COc1cccc2cc(NC(=O)C3CCCCC3)c(=O)oc12,-66
CCCc1cc(=O)n2[nH]c(-c3ccc(Br)cc3)cc2n1,-112
c1ccc(-n2ncc3c(NCc4ccco4)ncnc32)cc1,-77
O=C(NCCN1CCOCC1)C1CCC(=O)N1C1CCCCC1 (stereo not given),11
COc1ccccc1CC(=O)N1CCN(c2cccc(C(F)(F)F)c2)CC1,48*
CCSCCNC(=O)c1cncc(Br)c1,17
CCS(=O)(=O)Nc1cc(-c2nc3cccnc3s2)ccc1C,-71
Cn1nc(CC(=O)Nc2ccc3c(c2)OCCO3)c2ccccc2c1=O,62*
c1ccc(-n2ncc3c(N4CCCCC4)ncnc32)cc1,69*
Cn1c(=O)c2c(nc(N3CCOCC3)n2CCCNC2=NCCC2)n(C)c1=O,2
COc1ccc(Cl)c(Cn2c(NCC(C)O)nc3c2c(=O)n(C)c(=O)n3C)c1 (stereo not given),-6
c1ccc(-c2noc(-c3ccc4ccccc4c3)n2)cc1,50*
C=CCOC(=O)c1[nH]c2c(c1C)C(=O)CC(c1cc(OC)c(OC)c(OC)c1)C2 (stereo not given),52*
Cc1cc(C(=O)Nc2sc3c(c2C#N)CCCC3)no1,-71
Cc1cc(C)n(-c2nc(NC(C)(C)C)nc(NC(C)(C)C)n2)n1,53*
Cc1ccc(C2=Nc3ccccc3NC(C)(c3ccc(C)o3)C2)o1 (stereo not given),-106
O=C(c1ccc2c3c(cccc13)C(=O)N(O)C2=O)N1CCCCC1,66*
O=S1(=O)C=C(Sc2nc3ccccc3s2)c2ccccc21,93*
CC(C)CN(C(=O)c1ccc(=O)n(C)n1)c1nc2ccccc2s1,-23
COc1ccc(OCc2cccc(C(=O)O)c2)cc1,94*
COc1ccc(-c2noc(CCCC(=O)NCCc3ccccc3)n2)cc1OC,60*
Cc1ccc(C(=O)Nc2c(C(=O)NCc3ccco3)cnn2-c2ccccc2)cc1,-9
NC(=O)c1c(NC(=O)Cc2cccs2)sc2c1CCC2,-51
O=S(=O)(C/C(=C/CO)S(=O)(=O)c1ccccc1)c1ccccc1,96*
O=C(O)c1ccc2c(c1)C(=O)N(Cc1ccccc1)C2=O,-5
CC(=O)Nc1ccc(-c2nc3c(C)cccc3[nH]2)cc1,-99
COc1ccc(C(=O)NC(=O)Nc2cc(C)ccn2)cc1,89*
O=S(=O)(NCc1csc(-c2ccccc2)n1)c1ccc(Cl)s1,12
